Measurements as given in PubChem BioAssay AID687031 (Broad Institute, 2013).
Screen size: about 1,400 compounds; about 50 (4%) were called active.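 Rule for the calls: active = fitted curve reaches 30% CPE protection at or below the top valid dose, with every test run called active; inconclusive = test runs disagree, some active and some not; inactive = every test run inactive, including effects in the wrong direction.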 A selection follows. Results with a measured potency or affinity are listed apart.

assay: Dengue virus 2 cytopathic effect protection, dose response, BHK-21 cells, ATP luminescence, cherry-pick (AID 687031); details: BHK-21 DENV2 CPE protection, 5 d; series mostly up to 19.5 µM; CPE protection (higher = active): at the top concentration;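 note: 0% = infected DMSO wells and 100% = uninfected cell wells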

CPE protection (higher = active), inactive:
COc1ccc(C(CCN2CCOCC2)c2c(OC)cc(OC)c3c(C)cc(=O)oc23)cc1 (stereo not drawn) 27.1%
CN1C[C@@H]2[C@@H]3C(=O)N(Cc4ccccc4)C(=O)[C@@H]3[C@](C)(C1=O)N2C(=O)c1ccc(C(C)(C)C)cc1 8.78%
Cc1ccc(S(=O)(=O)N2CCN(C(=O)COC(=O)Cc3ccc(Cl)cc3)CC2)c(C)c1 -8.53%
O=C(c1ccccc1Cc1ccccc1)N1CCN(S(=O)(=O)c2ccccc2)CC1 0.551%
O=C1[C@@H](Oc2ccccc2)[C@@H](c2ccncc2)N1c1ccncc1 -3.03%
Cc1ccc2ccc(C(Nc3ccccc3)c3ccccc3)c(O)c2n1 (stereo not drawn) -6.24%
Cc1ccc(CNC(=O)C2CCC(=O)N(CCc3ccccn3)C2)s1 (stereo not drawn) -1.35%
Cc1cccc(N2CCN(C(C(=O)NCc3ccccc3)c3ccc(F)cc3)CC2)c1C (stereo not drawn) -8.34%
CC1(C)CC(=O)N(CC(=O)O)c2ccccc2S1(=O)=O -20.4%
CCNC(=O)C[C@H]1CC[C@@H]2[C@H](COC[C@H](O)CN2Cc2ccc(Cl)c(Cl)c2)O1 12.1%
Cc1noc(C)c1S(=O)(=O)Nc1ccc2c(c1)C(=O)N([C@H](C)CO)C[C@H](C)[C@H](CN(C)C(=O)Nc1ccccc1)OCCCC[C@@H](C)O2 7.27%
Cc1noc(C)c1S(=O)(=O)Nc1ccc2c(c1)C(=O)N([C@@H](C)CO)C[C@@H](C)[C@@H](CN(C)C(=O)Nc1ccccc1)OCCCC[C@@H](C)O2 34% [at 10 µM]
CNc1cc(-c2ccc(O)cc2C)ncn1 -18%
O=C(C1CCOCC1)N1CC[C@@H]2[C@H]1c1cc(-c3cccc(F)c3)ccc1N[C@@H]2CO -4.08%
O=C(C1CC1)N1CC[C@@H]2[C@H]1c1cc(-c3ccc(F)cc3)ccc1N[C@@H]2CO 19.9%
Cc1ccc(S(=O)(=O)c2nnn3c2nc(N2CCOCC2)c2ccccc23)cc1C 18.2%
CCCN(CC(=O)Nc1ccccc1C)C(=O)C1CCN(S(=O)(=O)c2ccc(C)c(C)c2)CC1 6.3%
CCC(C)(C)C1CCc2[nH]nc(C(=O)NCc3ccccn3)c2C1 (stereo not drawn) 13.8% [at 10 µM]
O=C(NCc1ccccn1)C(=O)NCC1OCCN1S(=O)(=O)c1ccc(Br)cc1 (stereo not drawn) -4.64%
COc1ccc(CN(C)C[C@H]2OCCCC[C@@H](C)Oc3ccc(NC(=O)NC(C)C)cc3C(=O)N([C@H](C)CO)C[C@H]2C)cc1 13.6% [at 21 µM]
CN1c2ccc(-c3cccc(F)c3)cc2[C@H]2[C@H](CCN2C(=O)Cc2cccnc2)[C@H]1CO -9.94%
O=C(C1CCOCC1)N1C[C@@H]2[C@H](c3ccccc31)[C@H](CO)N2C(=O)c1ccccc1 -12.7%
CC(C)NC(=O)N1C[C@H]2[C@@H](c3ccccc31)[C@@H](CO)N2C(=O)c1ccccn1 6.1%
COc1ccc2ccccc2c1/C=N/NC(=O)c1ccccc1F 3.87%
Cc1ccccc1S(=O)(=O)N1CC[C@H]2[C@@H](CO)N(C)c3ccc(Br)cc3[C@H]21 2.06%
CCOc1ccc2[nH]c3ncccc3c(=O)c2c1 -4.21%
CC1(C(=O)NCc2cccs2)Cc2c(-c3cccc(C(F)(F)F)c3)ccnc2O1 (stereo not drawn) 17%
CCc1nnc(NC(=O)c2ccc(F)c(S(=O)(=O)N3CCCCC3)c2)s1 -19.2%
O=C(C[C@H]1C[C@@H]2c3cc(NC(=O)CC4CC4)ccc3O[C@@H]2[C@H](CO)O1)NCc1ccccc1 -5.22%
CN(C)CC(=O)Nc1ccc2c(c1)[C@H]1C[C@H](CC(=O)NC3CCCCC3)O[C@@H](CO)[C@H]1O2 0.976%
Cc1ccc(NCC(=O)N/N=C/c2cccc(Br)c2)cc1 7.97%
CCCCCC(=O)N1C[C@@H](n2cc(C3CC3)nn2)[C@H](O)C[C@@H]1c1ccccc1 -7.51%
Cc1ccccc1CN1C(=O)CN(S(C)(=O)=O)CC1(C)C(=O)NCc1ccccc1 (stereo not drawn) -24.2%
CC(=O)Nc1cccc(C(=O)OC(C)C(=O)NC(=O)NC2CCCCC2)c1 (stereo not drawn) -3.28%
COCCNC(=O)C1CCC(CNS(=O)(=O)c2ccc(F)cc2)CC1 (stereo not drawn) -10.5%
CCOC(=O)C1=C(C)NC(=O)NC1c1ccc(N(C)C)cc1 (stereo not drawn) -0.681%
N#C[C@@H]1[C@H](c2ccc(-c3ccccc3F)cc2)[C@H](CO)N1C(=O)C1CC1 -0.808% [at 21 µM]
Cc1ccc(S(=O)(=O)N2CCOCC2)cc1NC(=O)CN(C)CC(=O)Nc1cccc(F)c1 -5.13%
CCN(CC(=O)Nc1c(F)cccc1F)C(=O)C1CCN(S(=O)(=O)c2ccc(F)cc2)CC1 -5.16%
COc1ccc(-c2cc(C(=O)NCCCN3CCCC3=O)c3ccccc3n2)cc1 -27.2%
CSc1cccc(NC(=O)CC2Oc3ccccc3NC2=O)c1 (stereo not drawn) -0.118%
CCOc1ccc(N(CC(=O)NC2CCCC(C)C2C)S(=O)(=O)c2c(C)noc2C)cc1 (stereo not drawn) -13.2%
Cn1c(=O)c2[nH]c(CCCCc3nc4ccccc4[nH]3)nc2n(C)c1=O 6.76%
COc1ccc(CC(N)c2csc(NC(=O)c3ccc(OC)cc3)n2)cc1 (stereo not drawn) -8.87%
Nc1ccc(CC(N)c2csc(Nc3cc(Oc4ccccc4)ncn3)n2)cc1 (stereo not drawn) -9.32%
CC(C)SCc1cc(N2CCCC2)nc(-c2ccccc2)n1 -9.75%
COc1ccccc1-c1noc2c1C(=O)N(Cc1cn(Cc3ccccc3)nn1)CC2 6.91%
COc1ccc2ccccc2c1-c1sc(Nc2ccccc2)n[n+]1-c1ccc(F)cc1 -20%
CNC[C@@H]1OCCCC[C@H](C)Oc2ccc(NS(=O)(=O)c3c(C)noc3C)cc2C(=O)N([C@@H](C)CO)C[C@@H]1C 4.03%
CC1CCCCC12NC(=O)N(CC(=O)NCc1cccs1)C2=O (stereo not drawn) 2.88%
O=C(NCc1cccs1)c1cccc(Nc2nc3ccc(Br)cc3[nH]2)c1 -1.49%
CN(Cc1ccccc1)CC1CCCN(CCc2ccccc2F)C1 (stereo not drawn) 3.08%
CC(C)Cc1ccc(C(C)C(N)=NCCc2ccccc2)cc1 (stereo not drawn) 21.7%
CCN(C)C1CN(Cc2cn(Cc3ccc(F)cc3)nn2)S(=O)(=O)C1 (stereo not drawn) -3.5%
CCOc1ccc(Oc2nc(NCC(C)C)nc(OC)n2)nn1 -24.7%
O=C(NC(C(=O)N1CCCC1C(=O)NC1CCCC1)c1ccccc1)c1cccs1 (stereo not drawn) -11.5%
NS(=O)(=O)c1ccc(CCNC(=O)C2CCCN2C(=O)c2cccs2)cc1 (stereo not drawn) -11.5%
CCC(=O)N1CC2(C1)CN(C(=O)Nc1ccc(F)cc1)[C@H](CO)c1c2c2ccc(OC)cc2n1C 5.8%
